# Assay results as given in PubChem BioAssay.
# Activity calls are given as the source filed them.
# Legend:
# [1] = optical density shifts of acrAB sulA E. coli – strain DRC41, OD650, 48 h, E. coli filamentation inducer project, primary screen (AID 1152); conditions: higher = more signal, called active from +8 up or from −8 down;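 also: E. coli MC1000 strain DRC41 lacking acrAB efflux pump and sulA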
# [2] = probe aLefty1 binding on compound microarray – biochemical, small-molecule microarray, 635/667 nm fluorescence, primary screen (AID 1153); conditions: higher = more signal;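 also: score merges spot fluorescence with signal-to-noise ratio from the scanned slide images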
# [3] = plasmodial surface anion channel blockers, osmotic lysis – cell-based, P. falciparum Indochina, OD700, 1 h, primary screen (AID 1154); conditions: P. falciparum Indochina infected RBC osmotic lysis, higher = more signal, called active from +8 up or from −8 down
# [4] = plasmodial surface anion channel blockers, osmotic lysis – cell-based, P. falciparum Indochina, OD700, 2 h, primary screen (AID 1155);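 also: lysis reports solute entry through the parasite surface anion channel PSAC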; conditions: P. falciparum Indochina infected erythrocytes, higher = more signal, called active from +8 up or from −8 down
# [5] = changes in parasitized red cell lysis, either direction – P. falciparum Indochina, OD700, 3 h, PSAC antagonist project, primary screen (AID 1156); conditions: P. falciparum-infected erythrocytes, osmotic lysis, higher = more signal, called active from +8 up or from −8 down
# [6] = plasmodial surface anion channel blockers, osmotic lysis – cell-based, P. falciparum Indochina, OD700, 18 h, primary screen (AID 1157); conditions: P. falciparum Indochina infected erythrocytes, osmotic lysis OD700, 18 h; higher = more signal, called active from +8 up or from −8 down
# [7] = S6 kinase pathway phospho-S6 level changes – cell-based, A549, cytoblot, luminescence, serum-stimulated, primary screen (AID 1158); conditions: 5 h, higher = more signal;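 also: serum-stimulated A549 lung adenocarcinoma cells; signal is phosphorylated S6 detected by cytoblot immunostaining with HRP secondary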
# [8] = biological target: NADPH oxidase 2 (Homo sapiens) (UniProt P04839); assay: compounds shifting NOX2 Amplex Red fluorescence – cell-based, HEK293-NOX2, PMA-stimulated, NOX inhibitor project, primary screen (AID 1159); conditions: 45 min, higher = more signal, called active from +8 up or from −8 down; also: test concentration not given here
# NADPH oxidase 2 (Homo sapiens), sequence (P04839 whole entry, looked up): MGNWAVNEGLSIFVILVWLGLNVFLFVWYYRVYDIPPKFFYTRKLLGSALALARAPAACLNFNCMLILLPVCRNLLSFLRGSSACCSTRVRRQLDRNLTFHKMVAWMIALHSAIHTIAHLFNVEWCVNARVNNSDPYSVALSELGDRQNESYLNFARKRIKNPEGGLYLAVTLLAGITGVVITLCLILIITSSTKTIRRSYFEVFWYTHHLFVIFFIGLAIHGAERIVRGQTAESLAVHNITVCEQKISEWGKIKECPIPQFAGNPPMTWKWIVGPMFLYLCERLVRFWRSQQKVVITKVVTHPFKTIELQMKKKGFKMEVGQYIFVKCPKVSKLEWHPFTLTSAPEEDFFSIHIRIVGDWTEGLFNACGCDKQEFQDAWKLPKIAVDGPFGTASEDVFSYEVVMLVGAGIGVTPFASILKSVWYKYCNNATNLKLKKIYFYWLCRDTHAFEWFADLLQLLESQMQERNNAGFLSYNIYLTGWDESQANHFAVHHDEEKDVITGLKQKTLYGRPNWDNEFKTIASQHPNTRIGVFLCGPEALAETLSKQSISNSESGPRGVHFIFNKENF
# [9] = biological target: NADPH oxidase 4 (Homo sapiens) (UniProt Q9NPH5); assay: compounds shifting NOX4 Amplex Red fluorescence – cell-based, HEK293-NOX4, tetracycline-induced, NOX inhibitor project, primary screen (AID 1160); conditions: HEK293-NOX4, Amplex Red H2O2 fluorescence, 45 min; higher = more signal, called active from +8 up or from −8 down
# NADPH oxidase 4 (Homo sapiens), sequence (Q9NPH5 whole entry, looked up): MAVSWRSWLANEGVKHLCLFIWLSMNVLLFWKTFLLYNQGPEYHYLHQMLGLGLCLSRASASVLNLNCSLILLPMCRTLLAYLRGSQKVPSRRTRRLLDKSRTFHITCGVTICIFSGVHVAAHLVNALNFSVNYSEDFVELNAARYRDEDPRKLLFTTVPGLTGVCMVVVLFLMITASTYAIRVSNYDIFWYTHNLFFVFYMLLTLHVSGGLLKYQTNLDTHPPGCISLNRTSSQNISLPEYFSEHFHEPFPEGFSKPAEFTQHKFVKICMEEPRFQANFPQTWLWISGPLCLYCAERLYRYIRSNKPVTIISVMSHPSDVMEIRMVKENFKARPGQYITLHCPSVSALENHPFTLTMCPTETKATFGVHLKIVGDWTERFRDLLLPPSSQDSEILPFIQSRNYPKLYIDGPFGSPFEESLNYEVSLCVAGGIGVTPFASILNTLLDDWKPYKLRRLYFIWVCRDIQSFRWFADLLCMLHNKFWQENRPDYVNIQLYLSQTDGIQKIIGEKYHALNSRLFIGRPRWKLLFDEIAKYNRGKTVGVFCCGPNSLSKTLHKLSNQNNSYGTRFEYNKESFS
# [10] = biological target: NADPH oxidase 5 (Homo sapiens) (UniProt Q96PH1); assay: compounds shifting NOX5 Amplex Red fluorescence – cell-based, HEK293-NOX5, NOX inhibitor project, primary screen (AID 1161); conditions: HEK293-NOX5, ionomycin, 45 min, higher = more signal
# NADPH oxidase 5 (Homo sapiens), sequence (Q96PH1 whole entry, looked up): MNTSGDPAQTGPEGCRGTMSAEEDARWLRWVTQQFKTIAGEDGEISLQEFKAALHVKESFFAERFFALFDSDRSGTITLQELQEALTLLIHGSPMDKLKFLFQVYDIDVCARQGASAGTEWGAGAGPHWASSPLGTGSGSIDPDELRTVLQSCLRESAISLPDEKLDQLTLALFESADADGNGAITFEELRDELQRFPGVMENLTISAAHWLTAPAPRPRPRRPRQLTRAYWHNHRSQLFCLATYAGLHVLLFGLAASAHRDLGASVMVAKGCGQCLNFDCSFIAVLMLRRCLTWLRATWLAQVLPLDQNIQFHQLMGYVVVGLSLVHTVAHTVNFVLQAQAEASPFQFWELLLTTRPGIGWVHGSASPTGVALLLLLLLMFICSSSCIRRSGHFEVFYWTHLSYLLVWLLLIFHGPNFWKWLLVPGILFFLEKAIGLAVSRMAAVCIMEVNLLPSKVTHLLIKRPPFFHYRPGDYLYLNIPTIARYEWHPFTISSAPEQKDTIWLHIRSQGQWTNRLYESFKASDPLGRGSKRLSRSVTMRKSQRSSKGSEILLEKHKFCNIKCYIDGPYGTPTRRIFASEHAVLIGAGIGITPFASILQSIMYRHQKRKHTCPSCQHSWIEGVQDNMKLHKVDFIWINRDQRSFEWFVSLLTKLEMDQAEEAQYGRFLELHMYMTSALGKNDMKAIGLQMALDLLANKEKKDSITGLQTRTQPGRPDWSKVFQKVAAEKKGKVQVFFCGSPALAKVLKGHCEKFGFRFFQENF
# [11] = compound effects on lung adenocarcinoma cell viability – A549, calcein-AM fluorescence, 48 h, basal, profiling panel (AID 1162); conditions: higher = more signal; also: test concentration not given here
# [12] = compound effects on differentiated 3T3-L1 adipocyte viability – cell-based, 3T3-L1 adipocytes, calcein-AM fluorescence, 48 h, basal, profiling panel (AID 1163); conditions: 3T3-L1 adipocytes viability, higher = more signal; also: test concentration not given here
# [13] = compound effects on hepatocellular carcinoma cell viability – HepG2, calcein-AM fluorescence, 48 h, basal, profiling panel (AID 1164); conditions: higher = more signal; also: test concentration not given here
# [14] = compound effects on multiple myeloma cell viability – MM1S, calcein-AM fluorescence, 48 h, basal, profiling panel (AID 1165); conditions: higher = more signal; also: test concentration not given here
# [15] = calcein-AM signal in unstimulated myeloma cells – cell-based, calcein-AM fluorescence, 48 h, PK04 Diversity Set, profiling panel (AID 1166); conditions: RPMI8226 myeloma viability, higher = more signal;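 also: cells grown under basal conditions without added stimulus; test concentration not given here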
# [16] = JC-1 mitochondrial signal, unstimulated HepG2 cells – cell-based, JC-1 fluorescence, 24 h, 100 nL compound, profiling panel (AID 1167); conditions: HepG2 mitochondrial potential, higher = more signal; also: test concentration not given here
# [17] = JC-1 mitochondrial signal, unstimulated adipocytes – cell-based, JC-1 fluorescence, 3T3-L1 adipocytes, 24 h, 100 nL compound, profiling panel (AID 1168); conditions: JC-1 mitochondrial fluorescence, higher = more signal, called active from +8 up or from −8 down; also: test concentration not given here
# [18] = JC-1 mitochondrial signal, unstimulated myeloma cells – cell-based, JC-1 fluorescence, RPMI8226, 24 h, 100 nL compound, profiling panel (AID 1169); conditions: JC-1 mitochondrial potential fluorescence, higher = more signal; also: test concentration not given here
# [19] = JC-1 mitochondrial signal, unstimulated MM1S myeloma – cell-based, JC-1 fluorescence, 24 h, 100 nL compound, profiling panel (AID 1170); conditions: MM1S mitochondrial potential, higher = more signal; also: test concentration not given here
# [20] = resazurin metabolic signal in A549 cells – cell-based, resazurin fluorescence, 24 h, PK04 Diversity Set, profiling panel (AID 1171); conditions: A549 viability, higher = more signal, called active from +8 up or from −8 down; also: test concentration not given here
Compound,z-score [1],composite z-score [2],z-score [3],z-score [4],z-score [5],z-score [6],z-score [7],z-score [8],z-score [9],z-score [10],z-score [11],z-score [12],z-score [13],z-score [14],z-score [15],z-score [16],z-score [17],z-score [18],z-score [19],z-score [20]
C=CC[C@@]1(C(=O)N(C)C)N=C(c2ccc(OCCCO)cc2)O[C@@H]1c1ccccc1,-0.463 (inactive),0.123,24 (active),5.44 (inactive),0.549 (inactive),1.13 (inactive),-0.342,-0.315 (inactive),0.723 (inactive),-0.651,-0.511,-0.681,-0.815,-1.01,0.127,-0.644,-0.895 (inactive),-0.305,-0.491,0.79 (inactive)
C[C@@H](OCc1ccccc1)C1NC(=O)[C@@]23C(=O)N[C@@H](Cc4ccccc4)C2[C@H](C)[C@@]2(C)O[C@H]2C3/C=C/C/C=C\CNC(=O)[C@H](Cc2ccccc2)NC1=O (stereo not given in full),0.725 (inactive),-0.0544,1.18 (inactive),0.012 (inactive),0.526 (inactive),0.156 (inactive),0.858,0.487 (inactive),0.924 (inactive),0.349,0.247,0.854,0.235,-1.42,-2.1,0.637,-0.355 (inactive),-0.497,0.546,-0.792 (inactive)
NC(=O)NCC#Cc1ccc2c(c1)[C@]1(C(=O)N2)[C@H](C(=O)Nc2nc3ccccc3s2)[C@H]2C(=O)O[C@H](c3ccccc3)[C@H](c3ccccc3)N2[C@@H]1c1ccc(OCCO)cc1,0.197 (inactive),0.309,1.93 (inactive),1.1 (inactive),-0.166 (inactive),0.737 (inactive),0.169,0.681 (inactive),0.611 (inactive),0.715,-0.163,0.466,-1.43,-0.231,-0.349,-3.18,0.272 (inactive),-1.14,-1.88,0.767 (inactive)
CCOC(=O)C1=C(C(=O)OCC)N(S(=O)(=O)CC[Si](C)(C)C)[C@H](c2ccccc2)CC1,-0.941 (inactive),0.174,1.23 (inactive),0.763 (inactive),0.106 (inactive),0.19 (inactive),-0.405,-0.135 (inactive),0.232 (inactive),0.134,-2.6,-0.872,-2.78,-1.02,-4.13,3.63,-0.0617 (inactive),-0.982,-3.04,0.571 (inactive)
C=CC[C@]1(C(=O)NCCCOC)N=C(c2ccc(OCCCO)cc2)O[C@H]1c1ccccc1,0.898 (inactive),-0.0172,12.3 (active),0.912 (inactive),0.932 (inactive),0.643 (inactive),0.727,-2.35 (inactive),-0.164 (inactive),-0.87,0.0753,0.301,-1.1,-0.464,0.511,0.238,0.171 (inactive),-0.446,-0.607,1.32 (inactive)
CN(C)CCCC[C@@H]1NC(=O)[C@@H]2C[C@H](C(=O)NCc3ccc(F)cc3)[C@H](c3ccc(O)cc3)N2C1=O,-0.876 (inactive),-0.0501,1.98 (inactive),0.947 (inactive),-1.62 (inactive),0.35 (inactive),0.359,0.391 (inactive),-0.25 (inactive),0.714,-0.467,-0.904,0.263,0.135,-0.0865,0.393,-0.0839 (inactive),-0.963,-0.187,-0.454 (inactive)
NCCCC[C@@H]1NC(=O)[C@H]2C[C@@H](C(=O)NCc3ccc(F)cc3)[C@@H](c3ccc(O)cc3)N2C1=O,-0.495 (inactive),0.954,2.55 (inactive),0.724 (inactive),-3.15 (inactive),0.302 (inactive),-0.516,0.903 (inactive),0.941 (inactive),0.993,-0.494,-0.0841,-0.666,-0.206,0.307,-1.64,-0.4 (inactive),0.667,0.0192,-0.537 (inactive)
C=CCC(OC(C)=O)[C@@H]1[C@@H](N(Cc2cccc3ccccc23)C(=O)c2ccc(-c3ccccc3)cc2)c2cc(OCCCO)ccc2N1C(=O)c1ccc2ccccc2n1 (stereo not given in full),-0.688 (inactive),0.123,0.0025 (inactive),-0.232 (inactive),-0.44 (inactive),-0.0821 (inactive),1.14,-0.0242 (inactive),1.04 (inactive),1.48,-0.421,0.587,0.589,-0.848,-0.842,1.08,-0.12 (inactive),0.61,-0.0192,0.701 (inactive)
CCCCNC(=O)c1ccc(C#C[Si](C)(C)C)c(OC(C)=O)c1,0.151 (inactive),-0.0032,12.3 (active),1.64 (inactive),1.67 (inactive),0.672 (inactive),0.726,1.8 (inactive),0.194 (inactive),0.0648,-0.507,0.477,-0.484,0.131,-1.13,-1.12,-0.538 (inactive),-0.215,-0.601,-0.389 (inactive)
CCOC(=O)C1=CC[C@@H](c2ccccc2)N(S(=O)(=O)c2ccc(C)cc2)[C@H]1C#N,-0.355 (inactive),-0.081,2.97 (inactive),1.91 (inactive),-0.157 (inactive),0.999 (inactive),-0.769,0.426 (inactive),0.122 (inactive),-0.116,-0.97,-0.84,-0.139,-3.21,-2.32,-0.858,-1.04 (inactive),-0.441,-2.33,0.172 (inactive)
CC(=O)c1ccc(C(O)C2C=CC3C(=O)NC(=O)C3N2Nc2ccc(Cl)cc2Cl)cc1 (stereo not given),-2.32 (inactive),0.0267,2.38 (inactive),0.738 (inactive),1.15 (inactive),1 (inactive),-0.497,-0.826 (inactive),-5.81 (inactive),-3.8,-0.807,-0.458,-1.28,-0.124,-0.344,-0.976,-1.4 (inactive),0.574,0.863,-0.743 (inactive)
CC(=O)n1cc(C(O)C2C=CC3C(=O)N(c4ccccc4)C(=O)C3N2Nc2ccccc2F)c2ccccc21 (stereo not given),0.506 (inactive),-0.147,8 (active),1.04 (inactive),0.0784 (inactive),-0.0595 (inactive),0.988,-1.82 (inactive),-3.23 (inactive),-0.614,0.512,0.23,-0.798,-0.834,-0.056,-0.69,-1.2 (inactive),0.408,-1.41,0.423 (inactive)
O=C1OCCC=C[C@H]2OC34C=CCN(c5ccc(Cl)cc5)C(=O)[C@H]3N(CCO)C(=O)[C@@H]4C12 (stereo not given in full),-0.232 (inactive),-0.0501,0.773 (inactive),0.183 (inactive),0.766 (inactive),0.355 (inactive),-0.509,1.69 (inactive),-0.0621 (inactive),1.48,-0.384,0.0844,0.0509,0.739,-0.165,-0.28,0.296 (inactive),0.0137,1.29,0.519 (inactive)
CC(C)C(=C=CC[C@@H](O)c1ccc(OCCO)cc1)CCO,1.7 (inactive),-0.0054,2.86 (inactive),-0.421 (inactive),-0.143 (inactive),-1.58 (inactive),1.42,-1.47 (inactive),-0.462 (inactive),-0.971,-0.45,0.721,-0.164,0.626,0.991,0.871,0.437 (inactive),-0.21,-1.11,1.22 (inactive)
COC(=O)C1=CC(CCCO)=CC(C2CC2)N(Cc2cccc(OC(F)(F)F)c2)C=C1C(=O)OC (stereo not given),-1.16 (inactive),0.193,3.22 (inactive),0.455 (inactive),-0.623 (inactive),0.526 (inactive),0.204,-0.179 (inactive),-0.34 (inactive),0.973,-0.851,0.589,0.525,-0.525,-0.708,1.18,0.767 (inactive),-0.862,-0.159,0.644 (inactive)
O=C1c2ccccc2[C@](Cc2ccccc2I)(C(=O)O)[C@H](c2ccc(CO)cc2)N1Cc1ccccc1,0.848 (inactive),0.223,4.42 (inactive),-0.579 (inactive),-0.144 (inactive),-0.656 (inactive),1.25,0.516 (inactive),0.148 (inactive),1.71,1.48,0.431,1.04,0.295,-1.66,0.275,0.0449 (inactive),-0.601,-0.349,-1.45 (inactive)
COc1cccc(OC)c1C(=O)O[C@H]1[C@@H]2OC(=O)[C@H](Cc3cccc(Br)c3)C/C=C/C[C@@H](Cc3cccc(Br)c3)C(=O)O[C@H]2[C@@H](OC)O[C@@H]1CO,-0.899 (inactive),-0.0559,3.18 (inactive),-0.0392 (inactive),-1.53 (inactive),0.581 (inactive),0.0487,-0.443 (inactive),-0.0533 (inactive),0.955,-0.144,0.0726,-0.215,-2.6,-3.88,-3.42,-0.819 (inactive),-0.735,-0.211,-0.952 (inactive)
COc1ccc([Si](C)(C)[C@H]2[C@H](CCO)O[C@@]3(C(=O)N(Cc4ccccc4)c4ccc(N(C=O)c5ccccc5)cc43)[C@@H]2C)cc1,0.352 (inactive),0.0927,5.68 (inactive),2.52 (inactive),1.12 (inactive),1.28 (inactive),0.456,-0.98 (inactive),0.184 (inactive),1.23,-0.108,0.288,-3.3,-0.622,-2.82,0.553,-0.00912 (inactive),-0.914,-1.27,-1.25 (inactive)
